Measurements from PubChem BioAssay AID588511 (Johns Hopkins Ion Channel Center, 2011).
In all, about 310,000 compounds went through this assay and about 3,600 (1.2%) were called active.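 The calls were made as follows: active = ratio plate-corrected score three or more library SD toward inhibition, starting fluorescence score within five deviations; inactive = the rest.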 The sample as a whole holds a higher share of actives than the screen did.

Each molecule was assayed against Anoctamin-1 (Mus musculus) (UniProt Q8BHY3) (assay: TMEM16A chloride channel inhibitors, primary screen, cell-based, HTS (AID 588511;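 as to normalized B-score (activity score, 25-100; higher = stronger inhibition): score derived from kinetic fluorescence span divided by baseline fluorescence per well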)). Conditions: HEK293 TMEM16A/YFP iodide influx fluorescence, ionomycin; at 10 µM.
Anoctamin-1 (Mus musculus), sequence (Q8BHY3 whole entry, looked up): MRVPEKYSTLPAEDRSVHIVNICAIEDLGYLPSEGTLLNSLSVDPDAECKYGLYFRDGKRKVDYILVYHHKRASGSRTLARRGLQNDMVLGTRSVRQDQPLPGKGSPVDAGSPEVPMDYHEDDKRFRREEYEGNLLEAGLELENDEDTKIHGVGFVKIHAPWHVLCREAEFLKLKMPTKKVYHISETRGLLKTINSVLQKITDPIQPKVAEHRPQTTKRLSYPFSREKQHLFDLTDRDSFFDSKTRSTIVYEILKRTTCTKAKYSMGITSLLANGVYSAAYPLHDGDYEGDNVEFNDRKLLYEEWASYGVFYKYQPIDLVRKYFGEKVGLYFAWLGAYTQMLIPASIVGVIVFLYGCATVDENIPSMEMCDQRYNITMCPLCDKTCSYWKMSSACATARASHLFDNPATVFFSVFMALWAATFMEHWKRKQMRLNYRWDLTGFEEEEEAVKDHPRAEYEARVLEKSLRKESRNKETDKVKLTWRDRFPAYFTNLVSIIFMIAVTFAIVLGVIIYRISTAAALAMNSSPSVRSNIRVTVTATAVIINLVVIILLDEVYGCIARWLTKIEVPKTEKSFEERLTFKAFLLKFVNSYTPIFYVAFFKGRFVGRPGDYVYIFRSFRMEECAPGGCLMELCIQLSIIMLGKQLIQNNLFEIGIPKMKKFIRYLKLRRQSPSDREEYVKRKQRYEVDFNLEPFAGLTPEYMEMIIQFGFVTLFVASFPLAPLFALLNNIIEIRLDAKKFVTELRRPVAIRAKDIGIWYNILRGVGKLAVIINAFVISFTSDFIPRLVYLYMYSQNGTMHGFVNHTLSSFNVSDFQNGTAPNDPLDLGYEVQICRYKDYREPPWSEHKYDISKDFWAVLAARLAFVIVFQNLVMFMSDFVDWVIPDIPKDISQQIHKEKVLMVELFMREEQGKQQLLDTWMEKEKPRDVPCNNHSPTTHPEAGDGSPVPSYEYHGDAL

Compound	normalized B-score (activity score, 25-100; higher = stronger inhibition)
S=C(NCCCc1ccccc1)Nc1ccc(Br)cc1	100 (active)
CC1CCN(Cc2nc3c(c(=O)n(C)c(=O)n3C)n2CCc2ccccc2)CC1	inactive
O=S(=O)(N1CCCCC1)N1CCNCC1	inactive
O=C(NC(=S)Nc1ncccn1)c1ccccc1Br	inactive
N=c1oc2ccccc2cc1C(=O)NCc1ccccc1	inactive
CCOc1ccc(CN2CCN(Cc3c[nH]c4ccccc34)CC2)cc1	inactive
C#CCOCCOCCOCCNc1nc(N2CCN(C(=O)CCCCCCCCCCNC(=O)Cn3cc(CCCCCN)nn3)CC2)nc(N2CCN(C(=O)CCCCCCCCCCNC(=O)[C@H](CO)n3cc(CCCSC)nn3)CC2)n1	inactive
Cc1ccc(-c2c[n+](=O)c3c(n2[O-])CCC3)cc1	inactive
COc1cccc(CNC(=O)c2cccnc2Sc2ccc(Cl)cc2)c1	inactive
Cc1noc(C)c1COC(=O)c1cc2ccccc2cc1O	25 (active)
CSCCC(C(=O)NC1=NCCS1)N1C(=O)c2ccccc2C1=O (stereo not given)	inactive
COc1ccc(C(=O)NC2CCCc3c2cnn3-c2cccc(C)c2C)c(OC)n1 (stereo not given)	100 (active)
O=C(Cc1ccc(Cl)c(Cl)c1)Nc1ccc(SC(F)F)cc1	inactive
CCCc1cc(C(=O)N2CCCC(CO)(CCCc3ccccc3)C2)n(C)n1 (stereo not given)	inactive
COc1ccc(NC(=O)CCS(=O)(=O)c2cc3c(cc2Cl)NC(=O)CO3)cc1OC	inactive
CCCCN1C(N)=NC[C@@H]1Cc1ccccc1	inactive
O=C(c1ccc(CSc2ccccc2)cc1)N1CCCCCC1	inactive
Cc1ccccc1OCC(=O)N(Cc1cccc(F)c1)C1CCS(=O)(=O)C1 (stereo not given)	inactive
CC1CN(C(=O)c2ccc3c(c2)OCO3)OC(c2ccccc2)O1 (stereo not given)	inactive
O=S(=O)(ON(c1ccccc1)S(=O)(=O)c1ccccc1)c1ccccc1	inactive
Cc1ccc(CNC(=O)C2CCCN2S(=O)(=O)c2ccc3c(c2)C(C)(C)C(=O)N3C)cc1 (stereo not given)	inactive
Cc1ccc(NC(=O)C(C)c2cccc(C(=O)c3ccccc3)c2)cc1 (stereo not given)	100 (active)

Compound	normalized B-score (activity score, 25-100; higher = stronger inhibition)
CCNC(=O)CC1C(=O)N(c2ccc(F)cc2)C(=O)N1CCc1sccc1C (stereo not given)	inactive
Cc1ccc(O)c(/C=N/NC(=O)COc2ccc3c(C)cc(=O)oc3c2)c1	inactive
COc1ccccc1CNS(=O)(=O)c1ccc2c(c1)NC(=O)CS2	inactive
COc1ccc(N2CCN(C(=O)CNC(=O)c3ccc(Br)o3)CC2)cc1	inactive
CC(Oc1ccc(Cl)cc1)c1ccnn1S(C)(=O)=O (stereo not given)	inactive
O=C(N/N=C/c1cc(Br)c(O)c([N+](=O)[O-])c1)C(O)(c1ccccc1)c1ccccc1	inactive
Cc1ccccc1CSc1nnc(CCCCCNC(=O)OC(C)(C)C)o1	100 (active)
Cc1ccc(N)cc1-n1c(C)ccc1C	100 (active)
O=C(CSc1nnc(-c2cccs2)n1Cc1ccccc1)N1CCc2ccccc2C1	inactive
O=C(Nc1cccc2ccccc12)N1CCN(Cc2ccc3c(c2)OCO3)CC1	inactive
COc1ccc(Cl)cc1NC(=O)CN(C)C(=O)c1cc2ccccc2cc1OC	inactive
COc1ccc(/C(C)=N\NC(=O)c2ccc(-c3ccccc3)cc2)c(F)c1	inactive
COc1ccc(-c2nnc(SCC(=O)c3ccc4c(c3)OCCO4)o2)cc1	inactive
O=C(CSc1nc(=O)n2ccccc2n1)Nc1ccc2c(c1)OCCO2	inactive
O=C(CNCCC1=CCCCC1)Nc1ccccc1N1CCCCCC1	25 (active)
CCOC(=O)C(Sc1ncc(C#N)c(N)n1)C(C)C (stereo not given)	100 (active)
COc1ccc(/C=C2\SC(=O)N(CCC(=O)NCCCn3ccnc3)C2=O)cc1	inactive
Cc1ccc(NC(=O)Cn2c(=O)n(CCC(=O)NC3CCN(Cc4ccccc4)CC3)c(=O)c3ccccc32)cc1	inactive
Cc1cccc(NC(=O)CSc2nnc(CCCCCNC(=O)OC(C)(C)C)o2)c1C	inactive
COC(=O)c1ccc(OC(=O)c2nn(C)cc2Cl)c(OC)c1	inactive
CC1(N2CCOCC2)CC2(O)C(=[N+]1[O-])CCc1nonc12 (stereo not given)	inactive
CCCCCCCCn1c2c(c(=N)c3c1CCC3)CCCC2	100 (active)

Compound	normalized B-score (activity score, 25-100; higher = stronger inhibition)
c1ccc(-c2nnc(SCc3nc4ccccc4[nH]3)o2)cc1	25 (active)
CN(CC(=O)NCCc1ccccc1)S(=O)(=O)c1cnc[nH]1	inactive
Cc1ccc(-c2nnc(CN3CCN(C)CC3)o2)cc1	inactive
CC1(C)CC(=O)C=C(N2CCCC2)C1	inactive
Cc1cn(C2OC[C@@H](O)[C@@H]2CO)c(=O)[nH]c1=O (stereo not given in full)	inactive
Nc1nc(SCC(=O)Nc2cc(C(F)(F)F)ccc2Cl)[nH]c(=O)c1NC(=O)c1ccco1	inactive
COc1ccc(N(C)S(=O)(=O)c2ccc3c(c2)CC(C)N3C(=O)C2CC2)c(OC)c1 (stereo not given)	inactive
COc1ccc(S(=O)(=O)NCCCc2ccccc2)cc1	inactive
Cc1ccc(SCC(=O)c2cc(C)c(OC(=S)N(C)C)c(C)c2)cc1	100 (active)
O=C(O)c1ccc(-n2nc(-c3ccccc3)c3ccccc3c2=O)cc1	inactive
O=C(Nc1ccc(-c2ccc3nncn3n2)cc1)C1CCCCC1	inactive
COc1cccc(NC(=O)CCc2nnc3ccc(N4CCC(C)CC4)nn23)c1	inactive
CCCn1c(C(C)Nc2nc(-c3ccc(C)cc3)cs2)nc2cc(Cl)c(N3CCCCC3)cc21 (stereo not given)	inactive
O=C(CCN1C(=O)c2ccccc2C1=O)C1=NN[C@@H]2C(=O)N(c3ccc(F)cc3)C(=O)[C@H]12	inactive
CC1Cc2ccccc2N1S(=O)(=O)c1ccc(Cl)nc1 (stereo not given)	inactive
CCC(=O)NC(Nc1nc2ccc(C)cc2s1)(C(=O)OC)C(F)(F)F (stereo not given)	inactive
O=c1cc(C(F)(F)F)[nH]c(=O)n1C1CCCCC1	25 (active)
COC(=O)c1ccc(COC(=O)c2c(C)nn(Cc3ccccc3Cl)c2Cl)o1	25 (active)
CCc1cc2c(NC(Cc3ccccc3)C(=O)O)ncnc2s1 (stereo not given)	inactive
O=C(COC(=O)CNS(=O)(=O)c1ccccc1)NC12CC3CC(CC(C3)C1)C2	inactive
COc1cc(Cl)c(C)cc1NC(=O)CSc1nnc(-c2cccnc2)n1Cc1ccco1	inactive
CC(C)CCNC(=O)CC1C(=O)N(Cc2ccccc2)C(C)c2nc3ccccc3n21 (stereo not given)	inactive

Compound	normalized B-score (activity score, 25-100; higher = stronger inhibition)
COc1ccc(C(=O)CCC(=O)Nc2ccc(Cl)cc2)cc1	inactive
CCN1CCN(C(=O)C2CCN(S(=O)(=O)c3cc(Cl)ccc3Cl)CC2)CC1	inactive
Cc1ccc(S(=O)(=O)N2[C@@H](c3ccccc3F)C(C(=O)O)=CC[C@H]2c2ccc(Cl)cc2)cc1	inactive
Cc1c(C)c2c(OCC(=O)N[C@@H](C(=O)O)c3ccccc3)cc3c(c2oc1=O)CCC(C)(C)O3	100 (active)
COCCN(C(=O)CCC(=O)Nc1nccs1)C(C(=O)NCCC(C)C)c1ccc(F)cc1 (stereo not given)	inactive
NC(=O)c1c(NC(=O)c2ccccc2)sc2c1CCCC2	inactive
O=C(CCCN1C(=O)c2cccc3cccc(c23)C1=O)N1CCN(Cc2ccc3c(c2)OCO3)CC1	100 (active)
COc1ccc2[nH]cc(/C=C(/C#N)S(=O)(=O)c3ccccc3)c2c1	100 (active)
C#CCO[C@@H]1C[C@H](n2cnc3c(=O)[nH]c(NC(=O)C(C)C)nc32)O[C@@H]1CO	inactive
N#CCSc1nc2c(c(=O)n1Cc1ccccc1)C1(CCCC1)Cc1ccccc1-2	inactive
CC(C)NS(=O)(=O)c1ccc(NC(=O)C2CCCCC2)cc1	inactive
CC1CCCCC1NC(=O)c1cc(=O)[nH]c2ccccc12 (stereo not given)	inactive
Cc1cccc(N(Cc2ccccc2)C(=O)c2cc(S(=O)(=O)N3CCOCC3)ccc2F)c1	inactive
O=C(Nc1nc2ccccc2s1)c1ccc2c(c1)OCO2	inactive
NS(=O)(=O)c1ccc(CCNC(=O)c2ccc(Cl)cc2[N+](=O)[O-])cc1	inactive
COc1ccc(Cc2nnc(SCC(=O)c3cccc([N+](=O)[O-])c3)n2C)cc1	inactive
CCn1c(C)nc2c1C(=O)c1ccccc1C2=O	inactive
Cc1cccc(C)c1NC(=O)c1ccc(CN2CCc3ccccc3C2)cc1	inactive
COc1ccc(CCNC(=S)N2CCN(S(=O)(=O)c3ccc(Cl)cc3)CC2)cc1	inactive
CC(=O)NCCC(=O)Nc1nc(-c2ccc3c(c2)OCCO3)cs1	inactive
CC(=O)N(C1=C(Cl)C(=O)c2ccccc2C1=O)c1ccc(C(=O)O)cc1	100 (active)
O=C(COC(=O)c1ncc(Cl)c(Cl)c1Cl)NNC(=O)c1ccccc1	inactive

Compound	normalized B-score (activity score, 25-100; higher = stronger inhibition)
Cc1nn(-c2ccc([N+](=O)[O-])cc2)c(N)c1-c1ccccc1	inactive
CCNc1nc(-c2cc3ccccc3o2)cs1	inactive
COc1cccc(-c2nnc(NC(=O)c3ccc(S(=O)(=O)N(CC(C)C)CC(C)C)cc3)o2)c1	100 (active)
C#CCOCCOCCOCCNc1nc(N2CCN(C(=O)CCCCCCCCCCNC(=O)[C@H]([C@@H](C)CC)n3cc(CCCCN=C(N)N)nn3)CC2)nc(N2CCN(C(=O)CCCCCCCCCCNC(=O)[C@H](CO)n3cc(CCCSC)nn3)CC2)n1	inactive
COc1cccc(OC)c1C(=O)Nc1sc2c(c1C(N)=O)CCCC2	inactive
O=C(NC(=S)Nc1ccc(Cl)c(C(=O)O)c1)c1cncc(Br)c1	inactive
COCc1c(C(=O)OCc2c(C)noc2C)oc2ccccc12	inactive
O=C(Cn1cnc2ccccc2c1=O)Nc1cccc(S(=O)(=O)N2CCCCC2)c1	inactive
CC1Cc2ccccc2N1S(=O)(=O)c1c(N)n(C)c(=O)n(C)c1=O (stereo not given)	inactive
COc1ccc(Nc2ncnc3sc(-c4ccccc4)cc23)c(OC)c1	inactive
CCOC(=O)C1CCN(Cc2nnc(-c3cccc(Br)c3)o2)CC1	inactive
COC(=O)C1=C(C)NC2=C(C(=O)c3ccccc32)C1c1ccc(-c2ccc(C(=O)O)cc2)o1 (stereo not given)	25 (active)
CCOC(=O)C1=C(CN2CCc3ccccc32)NC(=O)NC1c1ccc(Cl)cc1 (stereo not given)	inactive
Cc1ccc(CSc2nc(-c3ccccc3)c(C#N)c(=O)[nH]2)cc1	100 (active)
Cc1ccc(OCCCC(=O)Nc2ccc(S(=O)(=O)Nc3cc(C)nc(C)n3)cc2)cc1	inactive
COc1ccc(NC(=O)C2CCN(S(=O)(=O)c3ccc4[nH]c(=O)oc4c3)CC2)c(OC)c1	inactive
COc1ccccc1C1C2=C(COC2=O)Nc2cc3c(cc21)OCO3 (stereo not given)	inactive
Cc1nc2c(ncn2-c2ccccc2)c(=O)n1NC(=O)CN1CCCC1	inactive
CCOc1cc(/C=N/NC(=O)c2cccc(S(=O)(=O)N3CCOCC3)c2)ccc1OCC(=O)N(C)C	inactive
COc1cc(Cl)c(C)cc1NC(=O)CN1CCCCCC1	inactive
CC(=O)c1c(C)[nH]c(C(=O)COC(=O)c2cccc(S(=O)(=O)N(C)c3ccccc3)c2)c1C	100 (active)
CN(Cc1ccccc1)C(=O)CCc1ccccc1	inactive
